# The campaign covered roughly 310,000 compounds. About 14,000 (4.5%) showed an effect of 50% or more. The effect is printed as a negative number. The sample as a whole holds a higher share of strong results than the screen did.
# Biological target: human ether-à-go-go-related gene (hERG) potassium channel (human, UniProt Q12809)
# Experiment: primary screen, population patch clamp on CHO cells stably expressing hERG; higher = less effect of the substance
# 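Further: peak tail current of the secondary pulse compared with the same well before compound.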
# Sequence of human ether-à-go-go-related gene (hERG) potassium channel (Q12809 whole entry, looked up): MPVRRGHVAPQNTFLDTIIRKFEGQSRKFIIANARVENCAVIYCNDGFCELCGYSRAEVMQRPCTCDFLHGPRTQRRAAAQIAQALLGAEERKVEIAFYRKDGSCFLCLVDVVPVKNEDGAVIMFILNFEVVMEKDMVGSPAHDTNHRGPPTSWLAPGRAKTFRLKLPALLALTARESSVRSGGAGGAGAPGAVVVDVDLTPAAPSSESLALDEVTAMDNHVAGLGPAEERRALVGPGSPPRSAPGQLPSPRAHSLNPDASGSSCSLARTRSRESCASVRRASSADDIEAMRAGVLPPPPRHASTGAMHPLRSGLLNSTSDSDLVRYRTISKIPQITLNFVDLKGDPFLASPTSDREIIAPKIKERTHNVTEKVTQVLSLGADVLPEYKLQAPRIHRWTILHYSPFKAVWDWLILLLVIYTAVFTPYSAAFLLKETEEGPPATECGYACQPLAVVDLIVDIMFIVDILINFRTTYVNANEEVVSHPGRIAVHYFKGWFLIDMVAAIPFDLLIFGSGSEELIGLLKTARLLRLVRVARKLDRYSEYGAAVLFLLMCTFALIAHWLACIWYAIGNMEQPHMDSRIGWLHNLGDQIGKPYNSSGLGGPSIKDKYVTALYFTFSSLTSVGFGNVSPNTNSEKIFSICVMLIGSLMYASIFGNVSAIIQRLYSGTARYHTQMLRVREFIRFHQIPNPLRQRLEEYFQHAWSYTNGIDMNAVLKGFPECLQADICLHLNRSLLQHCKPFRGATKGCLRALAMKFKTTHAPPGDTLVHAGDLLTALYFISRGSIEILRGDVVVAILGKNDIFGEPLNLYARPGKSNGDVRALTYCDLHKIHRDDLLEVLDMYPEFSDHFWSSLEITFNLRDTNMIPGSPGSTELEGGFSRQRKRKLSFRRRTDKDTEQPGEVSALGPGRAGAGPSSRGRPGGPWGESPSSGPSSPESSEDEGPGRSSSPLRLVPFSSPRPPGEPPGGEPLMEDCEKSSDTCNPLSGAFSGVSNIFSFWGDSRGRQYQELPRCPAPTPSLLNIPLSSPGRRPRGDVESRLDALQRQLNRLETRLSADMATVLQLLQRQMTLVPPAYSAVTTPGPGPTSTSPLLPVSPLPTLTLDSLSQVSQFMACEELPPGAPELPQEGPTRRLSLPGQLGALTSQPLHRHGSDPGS
row,SMILES,"hERG current change (%, negative = inhibition) at 10uM [%]"
1,COc1ccc(C(NC(=O)C2C3C=CC(C3)C2C(=O)O)c2ccccc2)cc1 (stereo not drawn),-4.58
2,C=CC[N+]1(CC#Cc2ccccc2)CCCC1.[Br-],18.4
3,Cc1ccc(Sc2nc(-c3ccccc3)nnc2C(F)(F)F)cc1,11.7
4,Fc1ccc(/C=N/Nc2nccnc2Cl)cc1,9.05
5,CC(Nc1cc(C)cc(C)c1)=[N+](C)CCNS(=O)(=O)c1ccc(Cl)cc1.[I-],-48.5
6,CC(C)CNC(=S)N1CCC(C(=O)c2ccc(F)cc2)CC1,-61.4
7,C[C@@]12CCC=C[C@H]1[C@H](c1ccoc1)N(Cc1ccccc1)C2=O,-8.15
8,O=C(CNC(=O)c1ccc(Br)cc1)OCC(=O)c1ccccc1,10.2
9,O=C(Nc1ccnn1C1CCN(Cc2c[nH]c3ccccc23)CC1)c1ccccc1,-44.7
10,O=C(Nc1nc2ccc(SC(F)F)cc2s1)c1ccc(NS(=O)(=O)c2ccc(F)c(F)c2)cc1,-8.03
11,CN1CCN(c2nc(-c3ccccc3)c3cc(Cl)ccc3n2)CC1,-48.1
12,COc1ccc(OC)c(/C=N/NC(=O)c2cc[n+](CC(=O)c3ccccc3)cc2)c1.[Br-],-5.33
13,C#C[C@]1(O)CC[C@H]2[C@@H]3CCC4=Cc5oncc5C[C@]4(C)[C@H]3CC[C@@]21C,-15.3
14,CCOc1ccc(CCNC(=O)CN2C(=O)COc3ccc(S(=O)(=O)N4CCOCC4)cc32)cc1,-6.84
15,COc1ccc2cc(C(=O)C3CCCN(C(=O)c4cccnc4)C3)ccc2c1 (stereo not drawn),-25.1
16,COc1ccc(OC)c(NC(=O)CCNS(=O)(=O)c2cc(Br)cnc2N)c1,-14.9
17,COc1ccc(S(=O)(=O)N2CCOC2CNC(=O)C(=O)NCc2ccccn2)cc1C (stereo not drawn),11.6
18,O=C(NCc1ccc(F)cc1)C1CCCN(c2cnccn2)C1 (stereo not drawn),-65
19,N=c1c(C(=O)NCC2CCCO2)cc2c(=O)n3ccccc3nc2n1Cc1ccccc1 (stereo not drawn),-75.3
20,CCNS(=O)(=O)c1cc(-c2nnc(OC)c3ccccc23)ccc1C,-37.3
21,CC1CCN(c2nc3c(c(=O)n(C)c(=O)n3C)n2Cc2ccccc2)CC1,-50

row,SMILES,"hERG current change (%, negative = inhibition) at 10uM [%]"
1,C/C(=N\NC(=O)c1ccc(Br)cc1)c1cccnc1,5.22
2,CCN(CC)S(=O)(=O)c1cc(NC(=O)C2CCN(c3ncnc4sc(C)c(C)c34)CC2)ccc1Cl,23.3
3,CCCCc1ccc(NC(=O)CSc2nc(=O)n(CCCN3CCOCC3)c3c2CCC3)cc1,-64.5
4,COc1ccc(C(=O)Nc2cc(C)nn2-c2nc3ccccc3[nH]2)c(OC)c1,-5.95
5,Cc1ccc(C(CNC(=O)C(=O)Nc2ccc3c(c2)OCCO3)N2CCN(C)CC2)cc1 (stereo not drawn),-55.5
6,COc1ccc(CC(=O)O/N=C(\N)Cc2ccc([N+](=O)[O-])cc2)cc1,-46.5
7,CC1CCC(NC(=O)CCS(=O)(=O)c2ccc3c(c2)oc(=O)n3C)CC1 (stereo not drawn),5.15
8,O=C(CSc1ncccn1)N1CCN(Cc2ccccc2)CC1,9.31
9,Cc1cc(=O)oc(C)c1C(=O)NCCc1ccccc1,7.49
10,N/C(=N\OC(=O)/C=C/c1ccccc1)c1ccccc1,3.82
11,Cc1cccc(Cn2c(N3CCN(C)CC3)nc3c2c(=O)[nH]c(=O)n3C)c1,-50.7
12,COc1ccc(NC(=O)c2cc(S(=O)(=O)NCC3COc4ccccc4O3)ccc2F)cc1 (stereo not drawn),-19.1
13,Cc1cc(N2CCN(c3ccccc3)CC2)nc2ccccc12,3.04
14,CC1(C)CC(NC(=O)C(F)(F)F)CC(C)(C)N1OC(=O)c1ccco1,1.13
15,CCOc1cc2c(cc1OCC)-n1cccc1C(c1ccc(C)cc1C)NC2.Cl (stereo not drawn),-0.599
16,CCC(C)NCCOCCOc1ccc(Cl)cc1Br.O=C(O)C(=O)O (stereo not drawn),-51.1
17,Cc1ccc(C(=O)N/C(=C\c2ccc(-c3cccc([N+](=O)[O-])c3)o2)C(=O)NCCCN(C)C)cc1,-67.6
18,Cc1ccc(NC(=S)N(CCCN2CCN(C)CC2)Cc2cccs2)cc1,-51.3
19,Cc1cc(C)n2nc(C(=O)OCCOc3ccc(Br)cc3)nc2n1,-55.3
20,CC(C)(C)c1ccc(-c2nnc(NC(=O)c3ccccc3)s2)cc1,-13.6
21,C[C@]12C=CC(=O)C=C1CC[C@H]1[C@@H]3C[C@@H](O)[C@](O)(C(=O)CO)[C@@]3(C)C[C@H](O)[C@@]12F,6.23
